MEKK2 WT-MEK5 = modulators of MEK5 binding to wildtype MEKK2, primary screen, biochemical, multiplex bead flow cytometry, Alexa488-MEK5 | Alexa488-MEK5 binding to MEKK2 WT; actives lie on both sides | Mitogen-activated protein kinase kinase kinase 2 (Homo sapiens), Q9Y2U5 | binding response (% of control), % at 10 µM | hit rate 1.1% among 290,000 | AID 1531, 2009; in the data active = binding response below about 67% or above about 130%
MEKK3 PB1 HTS = modulators of MEKK3-MEK5 PB1 binding, primary screen, biochemical, wildtype MEKK3, multiplex bead flow cytometry, Alexa488-MEK5; Mitogen-activated protein kinase kinase kinase 3 (Homo sapiens), Q99759; bead-based flow cytometry, Alexa488-MEK5 binding to MEKK3; actives lie on both sides; 0 = blocked by unlabeled MEK5, 100 = vehicle; binding response (% of control), % at 10 µM; hit rate 1.4% among 290,000; AID 1529, 2009;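 active = binding response more than 3 SD above or below the average of its plate-row segment, actives on both sides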;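 also: Alexa488 bead fluorescence after subtracting the streptavidin-only scavenger bead signal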
MEKK2 mut-MEK5 = MEK5 binding signal on mutant MEKK2 PB1, primary screen, biochemical, multiplex bead flow cytometry, Alexa488-MEK5; Alexa488-MEK5 binding to MEKK2 mutant; AID 1530, 2009; hit rate 0.35% among 290,000; percent response, % at 10 µM; in the data active = percent response above about 24%, passing the limit was not always enough
SKN-1 block = suppressors of acrylamide-induced Pgst-4::GFP reporter in worms, primary screen, SKN-1 inhibitor project, whole organism, uHTS, GFP/RFP fluorescence ratio, strain VP596. C. elegans VP596 Pgst-4::GFP/RFP ratio, 24 h. inhibition, % at 21.8 µM. hit rate 0.49% among 360,000. AID 624304, 2012;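 active = interference check ratio from 0.5 to 1.5 plus GFP to RFP signal ratio inhibition reaching or exceeding a fixed threshold, cut at about 30% in these data, passing the limit was not always enough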
CendR NRP1 mod = modulators of CendR peptide binding to NRP-1, primary screen, biochemical, fluorescence polarization, uHTS. FAM-RPARPAR peptide binding to NRP-1. inhibition, % at 25 µM. hit rate 0.85% among 360,000. AID 602438, 2012;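 active = inhibition or corrected inhibition above about 18%, plus a signal ratio from 0.5 to 1.5, limit read from the data, passing the limit was not always enough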
Target sequence (O14786 whole entry, looked up): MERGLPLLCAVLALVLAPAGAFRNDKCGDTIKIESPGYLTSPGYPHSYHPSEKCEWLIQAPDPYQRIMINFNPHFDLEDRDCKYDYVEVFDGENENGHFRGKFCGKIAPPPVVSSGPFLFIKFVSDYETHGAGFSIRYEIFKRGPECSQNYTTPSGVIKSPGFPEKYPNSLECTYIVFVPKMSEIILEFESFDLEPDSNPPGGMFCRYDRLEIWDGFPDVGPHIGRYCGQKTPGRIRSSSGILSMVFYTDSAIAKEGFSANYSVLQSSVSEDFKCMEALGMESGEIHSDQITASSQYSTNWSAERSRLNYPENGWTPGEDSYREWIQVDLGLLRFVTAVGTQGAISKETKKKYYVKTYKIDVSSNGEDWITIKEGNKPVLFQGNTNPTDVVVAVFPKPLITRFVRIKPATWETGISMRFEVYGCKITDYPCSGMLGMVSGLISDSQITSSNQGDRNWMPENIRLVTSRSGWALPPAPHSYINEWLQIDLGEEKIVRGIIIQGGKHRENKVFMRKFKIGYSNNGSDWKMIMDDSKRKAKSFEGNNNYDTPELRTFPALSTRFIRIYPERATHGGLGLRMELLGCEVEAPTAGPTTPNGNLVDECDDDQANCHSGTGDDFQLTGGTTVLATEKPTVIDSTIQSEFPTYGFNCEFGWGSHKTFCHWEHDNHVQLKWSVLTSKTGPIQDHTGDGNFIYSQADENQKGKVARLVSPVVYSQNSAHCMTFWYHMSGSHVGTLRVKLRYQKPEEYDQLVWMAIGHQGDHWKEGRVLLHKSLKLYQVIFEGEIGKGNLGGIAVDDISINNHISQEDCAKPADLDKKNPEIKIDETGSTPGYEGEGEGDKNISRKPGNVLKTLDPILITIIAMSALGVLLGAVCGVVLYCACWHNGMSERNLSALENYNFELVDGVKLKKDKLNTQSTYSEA
MEKK2wt confirm = modulators of MEK5 binding to wildtype MEKK2, confirmation, biochemical, single concentration, multiplex bead flow cytometry. shares compounds with MEKK3 PB1 HTS. Alexa488-MEK5 binding to MEKK2 WT; actives lie on both sides. binding response (% of control), % at 10 µM. hit rate 2.4% among 5,900. AID 1892, 2009; in the data active = binding response below about 16% or above about 210%; inactive = in between
MEKK2mut-MEK5 = mutant MEKK2 PB1-MEK5 binding signal retest – biochemical, single concentration, multiplex bead flow cytometry, confirmation; Alexa488-MEK5 binding to MEKK2 mutant; hit rate 2% among 5,900; percent response, % at 10 µM; AID 1893, 2009; shares compounds with MEKK3 PB1 HTS; in the data active = percent response mostly above about 71%, no sharp cut-off; inactive = mostly below about 38%;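 also: higher means compound restores mutant binding toward wildtype level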
MEKK3 confirm = MEKK3 wild-type PB1 binding to MEK5, inhibitors, confirmation, biochemical, bead multiplex flow cytometry, single concentration, wildtype; shares compounds with MEKK3 PB1 HTS; Alexa488-MEK5 binding to MEKK3; hits give low values; binding response (% of control), % at 10 µM; hit rate 1.8% among 5,900;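 active = binding response below 72% of control, or above a set upper limit, though filed actives all read lower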;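 also: 100% = DMSO only wells and 0% = binding blocked by excess unlabeled MEK5; lower values mean stronger disruption of MEK5 binding to MEKK3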
Starred values were filed as active, the others as inactive; / = no result shown; [ ] = dose if it differs, or a comment. Hits are enriched below; roughly 3.2% of the tested compounds scored in any of these assays.

SMILES | MEKK2 WT-MEK5 | MEKK3 PB1 HTS | MEKK2 mut-MEK5 | SKN-1 block | CendR NRP1 mod | MEKK2wt confirm | MEKK2mut-MEK5 | MEKK3 confirm
CCOC(=O)c1c(NC(=O)Cn2cnc([N+](=O)[O-])n2)sc2c1CCCC2 | 103.0 | 130.0* | 4.0 | -7.0 | 4.7 | 99.0 | 3.0 | 103.0
COCCNC(=S)N1CCN(Cc2ccc3c(c2)OCO3)CC1 | 106.0 | 104.0 | 3.0 | -2.2 | 4.1 | / | / | /
O=S(=O)(/C=C/c1ccccc1)N1CCN(c2ccccc2)CC1 | 105.0 | 105.0 | 6.0 | 13.0 | 1.8 | / | / | /
COc1ccc2[nH]c3c(=O)n(Cc4ccc(C(=O)NCC5CCCO5)cc4)c(=S)[nH]c3c2c1 (stereo not drawn) | 119.0 | 128.0 | 178.0* | 9.6 | -25.3 | 102.0 | 5.0 | 103.0
O=C(c1ccc(CSc2nc3ccncc3[nH]2)cc1)N1CCCCC1 | 98.0 | 106.0 | -3.0 | -12.1 | -2.1 | / | / | /
COC(=O)c1ccc2[nH]c(CO)c(-c3ccccc3)c2c1 | 98.0 | 102.0 | 0.0 | 3.7 | -8.2 | / | / | /
CCOC(=O)c1c(NC(=O)c2ccc(N3C(=O)[C@@H]4[C@H](C3=O)[C@H]3C=C[C@@H]4C3)cc2)sc2c1CCCC2 | 108.0 | 145.0* | 0.0 | 3.3 | -3.1 | 97.0 | -4.0 | 100.0
C[C@H](CO)N1C[C@H](C)[C@@H](CN(C)C(=O)Nc2ccc3c(c2)OCO3)Oc2c(NS(=O)(=O)c3ccc(F)cc3)cccc2C1=O | / | / | / | 3.8 | 31.0* | / | / | /
CC(=O)c1cccc(CN2CCC(C(=O)Nc3ccc(-c4cccc(C)c4)cc3)CC2)c1 | 176.0* | 107.0 | 19.0 | -5.9 | -0.2 | 153.0 | 50.0 | 105.0
COc1ccc(NC(=O)Cn2cnc3ccccc3c2=O)cc1OC | 98.0 | 97.0 | -1.0 | 0.2 | -9.3 | / | / | /
CCn1c(-c2cc(-c3ccccc3OC)nc3ccccc23)n[nH]c1=S | 110.0 | 134.0* | 1.0 | -7.5 | 1.8 | 102.0 | 9.0 | 106.0
Cc1csc2sc(-c3ccnc(SCC(=O)NCc4ccccc4)n3)c(C)c12 | 112.0 | 130.0* | 27.0 | -6.2 | -6.0 | 103.0 | -2.0 | 102.0
CCOC(=O)C(=CNc1ccc(NC2=NCC(C)S2)cc1)C(=O)OCC (stereo not drawn) | 112.0 | 138.0* | 1.0 | 5.8 | -4.0 | 110.0 | 5.0 | 101.0
CCN(CC)c1ccc(/C=N/OCC(=O)Nc2cccc(C)c2)cc1 | 61.0*[inhibitor] | 104.0 | 52.0 | 3.2 | -19.8 | 95.0 | -8.0 | 99.0
CCC(c1nc2ccccc2[nH]1)n1c(=O)c(-c2ccco2)nc2ccccc21 (stereo not drawn) | / | / | / | 3.7 | -70.3 | / | / | /
CCC(C)(C)NC(=O)CN(C(=O)CCC(=O)Nc1nccs1)c1cccc(C)c1 | 109.0 | 105.0 | 26.0* | 3.5 | -2.1 | 104.0 | 0.0 | 102.0
COc1cccc(NC(=O)CN2C(=O)c3cccnc3Oc3ccc(Cl)cc32)c1 | 98.0 | 101.0 | 0.0 | 8.6 | -1.6 | / | / | /
CCCCN1C(=O)/C(=C/C=C2\Oc3ccccc3N2CC)SC1=S | 35.0*[inhibitor] | 69.0*[inhibitor] | -13.0 | 54.0 | 130.9 | 40.0 | -38.0 | 79.0
CC(C)=CCC12Oc3cc(O)ccc3C1(O)Oc1cc(O)c([C@H]3C=C(C)CC(c4ccc(O)cc4O)[C@H]3C(=O)c3ccc(O)cc3O)c(O)c1C2=O (stereo partly drawn) | 88.0 | 97.0 | -1.0 | / | / | / | / | /
O=C(c1cc(COc2c(F)cccc2F)on1)N1C[C@H]2CC[C@H]1C2 | 68.0 | 49.0*[inhibitor] | -24.0 | 23.6 | 2.0 | 18.0 | -26.0 | 39.0*
Cc1ccsc1/C=C(\C#N)C(=O)NCc1ccco1 | 103.0 | 128.0* | 4.0 | 4.7 | 9.6 | 107.0 | 9.0 | 109.0
Cc1ccc(NC(=O)[C@@H]2O[C@H](CO)[C@H](O)[C@H](O)[C@H]2O)cc1C(F)(F)F | / | / | / | -7.3 | -12.1 | / | / | /
Cc1ccc(C(=O)N/C(=C\c2ccc(-c3ccc(Br)cc3)o2)C(=O)NCCCN(C)C)cc1 | 187.0* | 106.0 | 37.0 | 12.6 | -3.7 | 181.0 | 38.0 | 104.0
Cc1ccccc1CNC(=O)CCn1nc(C)c2c(C)n(-c3ccccc3)nc2c1=O | 104.0 | 98.0 | 2.0 | 4.1 | -4.1 | / | / | /
NC1=NC[C@H](Cc2ccc(O)cc2)N1CCc1cccc2ccccc12 | 152.0* | 116.0 | 50.0* | 6.3 | -7.7 | 150.0 | 25.0 | 98.0
SMILES | MEKK2 WT-MEK5 | MEKK3 PB1 HTS | MEKK2 mut-MEK5 | SKN-1 block | CendR NRP1 mod | MEKK2wt confirm | MEKK2mut-MEK5 | MEKK3 confirm
CN(C)CCCNC(=O)/C(=C\c1ccc(-c2cccc([N+](=O)[O-])c2)o1)NC(=O)c1ccccc1 | 101.0 | 109.0 | 6.0 | 3.3 | -6.8 | / | / | /
Cc1ccc2c(c1)-c1nc3ccccc3cc1C2=NC1CCCCC1 | 105.0 | 103.0 | 8.0 | 8.6 | -12.9 | / | / | /
O=C(COC(=O)C1CCC(=O)N1)Nc1ccccc1Br (stereo not drawn) | 109.0 | 128.0* | -2.0 | 0.2 | -4.1 | 102.0 | -3.0 | 102.0
O=C(O)CCC(=O)N1N=C(c2ccccc2)CC1c1ccc2nccnc2c1 (stereo not drawn) | 104.0 | 106.0 | 0.0 | -0.8 | -6.6 | / | / | /
COc1cccc(Nc2nc(NCC3CCCO3)c3ccccc3n2)c1 (stereo not drawn) | 144.0* | 106.0 | 20.0 | 37.1* | -3.1 | 141.0 | 31.0 | 105.0
CCOc1ccc(N(CC(=O)Nc2ccc(OC)cc2OC)S(=O)(=O)c2c(C)[nH]c(=O)[nH]c2=O)cc1 | 101.0 | 100.0 | -8.0 | 5.3 | -7.2 | / | / | /
C=CCn1c(SCC(=O)N(CC)c2c(N)n(Cc3ccccc3)c(=O)[nH]c2=O)nnc1-c1ccccc1OC | / | / | / | 1.4 | 0.4 | / | / | /
c1nc(NCC2(N3CCOCC3)CCCCC2)c2ccsc2n1 | 117.0 | 123.0* | 4.0 | -18.1 | 2.5 | 106.0 | 7.0 | 108.0
CC[C@]12c3[nH]c4ccc(OC)cc4c3CCN1C(=O)C(CC(=O)NCCc1ccccn1)C[C@@H]2C(=O)N1CCN(C(=O)c2ccco2)CC1 (stereo partly drawn) | / | / | / | -2.7 | -0.5 | / | / | /
